Experimental data: PubChem BioAssay AID1508600 (Functional Genomics Laboratory (NCATS/FGL), 2020)
Among all 53,000 sequences or so, about 3,700 (7%) were called active. Only a selection was taken, and actives are over-represented in it overall. Unmarked numbers belong to inactive results.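 The calls were made as follows: active = gene knockdowns whose robust z-score for IL-1 alpha signal is at least 2 or at most -2, so actives lie on both sides; inactive = the rest.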

Assay: Components of the Cytosolic LPS Sensing Pathway: Gene Identification via Genome-wide siRNA Screen;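 also: robust z of the log signal after scaling to non-targeting control siRNA wells of the plate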
Details: RAW264.7 macrophages, IL-1a HTRF, actives lie on both sides, screened at 100 nM (by protocol), cells primed 5 h with Pam3CSK4 first
Outline: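 Knockdown: 100 nM siRNA, 48h, RAW264.7. Stimulation: Pam3CSK4 5 h, then LipidA via TransIT-TKO 24 h. Output: supernatant IL-1a HTRF, negative-control-normalized, log robust z-score; viability by CellTiter-Glo.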

| Sequence | z-score |
| --- | --- |
| GGAAGUCUUAGAAGUAGCCTT against Diaph3 | 0.691 |
| CCAGCACGCUGAAGUCUGATT against Adam19 | 1.21 |
| GGACACUUCCAUGUGCUACTT against Cep19 | 2.14 (active) |
| GGCCUGGAUGAAUGAAAAGTT against Gins4 | 0.665 |
| CCAGAGUCUUUGGUAAUGCTT against Krtap3-3 | 1.07 |
| GGUGGAAUUUUCAACUUACTT against Nkx3-1 | 5.36 (active) |
| GCUGUUAACUAUCUGGAUATT against Prokr1 | 0.59 |
| GGGAUAUGUGAAGCCUCAGTT against Mospd3 | -1.21 |
| GGACUUUGUCACCAUGACGTT against Pef1 | 0.105 |
| GGAAUUCAAGGGCUCCACATT against Grip1 | 0.378 |
| CUACCUACUCCAUGUGGUGTT against Gpihbp1 | -0.55 |
| GGCUGUGCUCAGGAUCAAATT against Olfr683 | 2.37 (active) |
| GGUGAAUAGAACAUCAUCUTT against Lrrc29 | -1.76 |
| GGGUAGUUAUACAAACUAATT against Snapc5 | 1.53 |
| CCCAGUAAAUAAGAGUACATT against Treml1 | -1.33 |
| GGAUGCUCUCUUAAAUGGATT against Gbp6 | 0.327 |
| GGAAACCUGCAUCCUAUGATT against Olfr195 | -0.196 |
| GCCUGCUUUGGAAAAAUCATT against Akr1c12 | 0.209 |
| GGAUCUCGAGCUGACAGAATT against Arhgap33os | 1.31 |
| CGAUUUCAUCGAACACUUCTT against Ccnd1 | 1.37 |
| GGCACCGCUAUUCAGAAUUTT against Fgf23 | 0.755 |
| GGAACGUGUUCAAAAGAGUTT against Sos1 | 2.22 (active) |

| Sequence | z-score |
| --- | --- |
| GCGUAUAGGUGAUGUACAGTT against Smad3 | 2.28 (active) |
| GGACUUGGAGAGCAAAAGCTT against Ano2 | -2.14 (active) |
| GGUAUUCUUCCUCCAUGGGTT against Olfr638 | -3.22 (active) |
| GGGACAGUAGAAGAUGUAGTT against Got2 | -0.706 |
| CCAGUAGAAAGAAUCCAGATT against Gm128 | 0.0855 |
| GGUGUUAUCAGAAUUCAGATT against Cars | 2.6 (active) |
| GCCAACCAGGAUUUUACAATT against Fga | 0.463 |
| GUUUCUGGAGACGGUGGAGTT against Rpl10a | 1.74 |
| GGACAACUUCAACAGCACUTT against Rab13 | -1.31 |
| CGGAAGCCUCCACAAAUAATT against Apba1 | 0.0959 |
| GGAGAAAAACAUCAUUGAATT against Reck | -0.102 |
| GGAAAAGGAAGAACUGAUUTT against Sptlc1 | -0.477 |
| CGCCCUUGGAGGUUAAUCATT against Nsg2 | 0.26 |
| GGGUCUACAAUCACCAGACTT against Wnt10a | 1.15 |
| GCCUUUCUCGUUCCUAUAGTT against Plgrkt | -2.42 (active) |
| GGUGAAGAUUGAGAAGGAGTT against Aifm3 | -2.05 (active) |
| CCUUCCUGUUGUCAUGAGATT against Eipr1 | -0.868 |
| GGUUCCAUGAGAAAAGGUUTT against F2r | -1.45 |
| GGCCUCAUCUUGAAUAUUUTT against Hsd17b3 | -1 |
| GGAACAGAUGGGUGUGAAATT against Wnt2b | -0.0195 |
| GGAGGCAGCCAAAGAAAACTT against Bmp8a | 0.462 |
| GGUAAAACAGAGGAGUCGGTT against Scaf1 | -0.444 |

| Sequence | z-score |
| --- | --- |
| GCUUGAGUAGUGCAGAAACTT against Jmjd1c | -1.15 |
| CCCAAGAUGGUAGCAGACATT against Tbxas1 | -0.00814 |
| GGCCGUAAUAUCUCCUCCUTT against Krt13 | 1.41 |
| GGAACUACUACUCACCUAUTT against Trhr | -0.776 |
| GGUACAGCUGGUUCUCUUUTT against Olfr1018 | 1.2 |
| GGCCCAUGAUCCAUUUUGGTT against Prnp | -2.07 (active) |
| GGAAAUCAGAGAAUACUUCTT against Mfsd14b | 2.04 (active) |
| GCUUUUCCGUGAUCAUACATT against Tex14 | 0.0691 |
| CCAGUGGUAUGAGGUUGAATT against Cpne3 | 0.238 |
| GGCACACCUUUUGUUAGUGTT against Ywhag | -1.94 |
| GGAUCUUUCGUGUGGAAAATT against Atf7ip | 0.87 |
| CCUUCUAGACACCAUACCCTT against Pidd1 | 0.259 |
| CCAGUGUUGGUAACAAUAUTT against Stat4 | 0.0489 |
| GGUGUCCAACAAGCUCAAGTT against F8a | -0.337 |
| CGGAGUGUACCAUCUACACTT against Agpat4 | 0.193 |
| GGUGGUUGAACAUAAGACUTT against Zfp688 | 1.27 |
| GGCCUCUUAUGUCAACCUGTT against Rpsa | -1.57 |
| GGCUACAUGAGAAGCACAGTT against Disc1 | 1.64 |
| GGUGACAGAUGUUUAUGAGTT against Ccdc28b | -1.91 |
| GGACUUUGUGGACAAAAUUTT against Ift20 | -1.64 |
| GCCUUGAACUAUGCAUAGATT against Eno2 | 1.7 |
| GGUGAAUCAGACAUACUAUTT against Snupn | 3.31 (active) |

| Sequence | z-score |
| --- | --- |
| GGUUGUGACAAUGUGAUCCTT against Coro1a | -2.22 (active) |
| GCUUAGUGGUUCUUAUUUGTT against Olfr893 | -0.214 |
| GGUUAAAAUUGGCUAAAUGTT against Sertm1 | 1.5 |
| GGAGCCUCUAGGAAACAAATT against Slc28a3 | 0.309 |
| GGAACAGAUCUCUGAUAUATT against Sub1 | 0.564 |
| AAGGUGCAGAGUUACACGUTT against H2-T10 | 1.17 |
| GCUUUUACCGUUACGUCUUTT against Uggt1 | 2.18 (active) |
| GGAACACUGUAUCUUACGGTT against Mtmr6 | 0.599 |
| GCUAAGCACAAUGUGUACATT against Dus4l | -0.633 |
| GCUCCUAAAAAGGCUCUUUTT against H2ac18 | -0.463 |
| GGCCCAGAACAGAAAACUCTT against Clec1a | -0.582 |
| CCAAAGGUAUGCAGUAUGATT against Cdh4 | 0.131 |
| GGCUCACUCAUUUGUCAGATT against Soat1 | 0.0924 |
| CUAUGACACUUGGUUCCAUTT against Nxpe5 | 1.69 |
| GGAAAUCUGUUCUUGAAGGTT against Pcdhb4 | -0.0811 |
| GGUGUUCGAUGGACGUGAUTT against Bmp1 | -0.183 |
| GGACUACUCUGCCAGAUGGTT against Fam71f1 | 0.0252 |
| CCAGAUUCGAAUAUCUAAGTT against Mrps30 | 0.935 |
| GGCCAGGAAAAAAUCUGCATT against Neu1 | -0.293 |
| GGAAGAAACAUGUAUCAUGTT against Tff1 | 0.556 |
| CCCAUCUCACUAUUUAAUATT against Lrrc3b | -1.23 |
| GGGUCUUAUGGAAGUGUUUTT against Stk3 | 7.27 (active) |

| Sequence | z-score |
| --- | --- |
| GGCAAUUUGUGGAUUAUUGTT against Olfr1105 | -0.458 |
| CCAAACAGGCUUUUUUCCUTT against Snx31 | -0.712 |
| CGAUAUGUGUUUGUAAUGGTT against Atp6v1d | -0.853 |
| GGUCCAGACAUUUGGAUACTT against Cav2 | 0.428 |
| GCUAGAAGCCUGACAUUUUTT against Tbca | -0.538 |
| GGGUCAUCGGAACAGAACUTT against Sult3a1 | -2.26 (active) |
| GGUUCAUCUUUCAAAUCUATT against Kpna4 | -0.676 |
| GGAGCUGCUUGCUCAAAGATT against Tmem65 | 0.61 |
| GGCUCUUGAUACGAAUGUATT against Aadac | -0.44 |
| GGGUAUUAAAACCUCACUUTT against 4931406H21Rik | -2.58 (active) |
| GGUACAUAUGUGAUGACCGTT against Cdh4 | -0.289 |
| GGAGAUUUAUACACACUUGTT against Snx17 | 0.615 |
| GGGACGACUCUUUCUUAUGTT against Olfr1264 | 0.822 |
| GGCCAAAAGGUUGAGCAGUTT against Nsun2 | 0.311 |
| GCUCCUUAGAGAGAGUAUUTT against Sod3 | -0.399 |
| GCGUGCAGCCCUCAAUGAATT against Ppp2r5b | 0.84 |
| GGAGAGACUCAGGAGUUUUTT against Rnd2 | 2.74 (active) |
| GCAGAGAGAUACAUUAAAGTT against Adam10 | 1.16 |
| CCCAUGCUUGGAAUAAUUATT against Man1a | 0.00246 |
| GGAGAAGCCAGGAGUUUACTT against Klk6 | 1.71 |
